# Reference: the supplement of paper PMC3334620
# Whole data set: some 33,000 sequences, median “E-score (-0.5 to 0.5)” near -0.011, cut for the highest 2% near 0.28. The list comes from a sample in which the highest values are over-represented; it also holds similar and randomly drawn sequences.
# Molecular target: T1, Gcr1 (UniProt P07261)
# T1 sequence: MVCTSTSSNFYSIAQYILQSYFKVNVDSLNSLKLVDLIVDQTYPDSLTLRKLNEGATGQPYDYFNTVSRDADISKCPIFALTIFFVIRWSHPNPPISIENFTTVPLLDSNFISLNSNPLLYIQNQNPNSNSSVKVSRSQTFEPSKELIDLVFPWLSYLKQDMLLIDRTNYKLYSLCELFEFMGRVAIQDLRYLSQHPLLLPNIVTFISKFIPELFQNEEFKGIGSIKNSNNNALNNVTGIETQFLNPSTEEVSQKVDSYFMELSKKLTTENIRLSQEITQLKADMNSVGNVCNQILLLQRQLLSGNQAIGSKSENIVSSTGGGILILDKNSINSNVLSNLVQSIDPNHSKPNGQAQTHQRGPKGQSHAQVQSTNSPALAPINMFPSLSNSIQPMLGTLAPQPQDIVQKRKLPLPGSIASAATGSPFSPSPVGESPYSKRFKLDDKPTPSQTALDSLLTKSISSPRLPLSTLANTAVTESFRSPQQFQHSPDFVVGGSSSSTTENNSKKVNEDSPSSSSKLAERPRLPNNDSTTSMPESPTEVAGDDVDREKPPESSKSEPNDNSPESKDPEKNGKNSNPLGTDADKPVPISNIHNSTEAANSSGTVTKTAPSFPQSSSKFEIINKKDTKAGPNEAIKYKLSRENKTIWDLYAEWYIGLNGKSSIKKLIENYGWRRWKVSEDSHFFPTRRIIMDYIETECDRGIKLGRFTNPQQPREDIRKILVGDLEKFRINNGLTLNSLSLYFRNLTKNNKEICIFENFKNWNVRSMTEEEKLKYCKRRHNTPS
# Assay: PBM E-score (8-mer binding enrichment) (E-score (-0.5 to 0.5)); higher = stronger / more preferred TF binding
# Conditions: protein concentration: 100 nM; construct: GST-full length
# Protocol: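 Universal 'all 10-mer' protein binding microarrays (Agilent AMADID 015681) probed with GST-tagged S. cerevisiae TFs (full-length or DBD) made by in vitro transcription/translation (PURExpress), about 100-200 nM. Bound TF was detected with fluorescent anti-GST. Each ungapped 8-mer (which stands for itself and its reverse complement) is scored by the PBM enrichment score (E-score), a modified Wilcoxon-Mann-Whitney statistic from -0.5 to +0.5, computed with the Universal PBM Analysis Suite. Scale: above 0.35 generally sequence-specific binding.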
row,Sequence,PBM E-score
1,CACAGCCC,-0.232
2,AGACACTA,-0.0252
3,ACCTATAT,0.194
4,CCAACCAA,0.0612
5,AGTTTTAT,0.112
6,CCCACGAG,-0.0381
7,AGAGGAAA,-0.0469
8,CACGGAGC,0.101
9,CCAATACC,0.205
10,AGCGGGCA,-0.156
11,CAGCAACG,0.0545
12,CCCTCTCA,-0.131
13,AAAAGAGC,-0.0507
14,CAGATACA,0.0958
15,TAACCTGA,-0.2
16,AGTCTAGC,0.0246
17,CGCCTGCA,-0.117
18,CAGTCCCA,0.0489
19,CCTGGGCA,-0.022
20,GTTTGGGA,-0.0986
21,CGGGAACG,-0.0928
22,GCGCAGAC,-0.167
23,AAAATCCG,0.111

row,Sequence,PBM E-score
1,CTGGGGTA,-0.0593
2,CGGTAGCA,-0.0732
3,GGCAACCA,0.374
4,AAAGCCAA,0.0021
5,CATGCCTA,-0.112
6,GGTCGATA,-0.135
7,AGGAACCC,0.414
8,AGGGATCA,-0.054
9,CTGGCACC,0.392
10,ATACTATA,-0.0912
11,CCGGCTTC,0.358
12,CGCATCCC,0.319
13,GGCATCAA,0.0535
14,GGATGCCA,0.454
15,ATGGATTC,0.272
16,ATGTCCCG,-0.183
17,CGGAGCCG,0.0209
18,CCATCCCA,-0.053
19,CAGAAGCG,0.223
20,AGATGCTA,0.25
21,TGGCACCA,0.321
22,GTCGGGGA,0.102
23,AGACCGAA,-0.18

row,Sequence,PBM E-score
1,CGGTCTAG,-0.167
2,ACAGCTTA,-0.0153
3,AAATTTGC,0.109
4,ACAGCAGC,0.288
5,ACCGTCCT,-0.196
6,GCTGATCC,-0.0746
7,ATAGAGGG,0.137
8,GATTCGCC,0.0655
9,AAGCATCC,0.404
10,ATATGCGA,0.0152
11,AAGCAGCA,-0.176
12,GGGAACCA,0.314
13,TGCAACCA,0.261
14,ATTTTGGA,0.282
15,TGACGCCA,-0.0776
16,GTCGGCAA,0.0614
17,AGTTCGAA,-0.0147
18,GCCTTCTA,0.131
19,GGCAGCCC,0.324
20,GGGCACAC,-0.0584
21,TAACTGGA,0.225
22,TCACTAAA,0.134
23,CAGGCGCG,-0.0119

row,Sequence,PBM E-score
1,TACAAAAA,0.0752
2,GGCAGCCA,0.422
3,AGCTTCTG,0.245
4,CCGGCGCG,-0.112
5,AATAGACA,-0.116
6,ACGGGAAG,0.112
7,CCATAGGC,-0.00913
8,CTCATTCC,0.0687
9,CTGGCTTC,0.362
10,CCGCATCA,0.103
11,CCCATAGC,-0.16
12,GCGGAACA,-0.172
13,AAGCAAAA,-0.075
14,CGGTAGCC,0.296
15,ATAGTGGC,0.32
16,AGCAGCAT,-0.00516
17,CGACTGGC,-0.241
18,CCGGCTGA,-0.138
19,CTGCTACA,0.0929
20,AGGTGCCC,0.395
